Screens (PubChem BioAssay)
Sampled rows, rich in hits. Any-hit rate of the full collection: about 5.4%.
AHR act – AHR activators, primary screen, cell-based, luminescence, luciferase reporter, human; Aryl hydrocarbon receptor (Homo sapiens), P35869; AHR-responsive luciferase reporter cells; activation, % at 5 µM; 2.5% of 320,000 active; AID 2796, 2010; in the data active means activation above about 47%;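 further: 0% = vehicle wells and 100% = reference agonist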
Target sequence (P35869 whole entry, looked up): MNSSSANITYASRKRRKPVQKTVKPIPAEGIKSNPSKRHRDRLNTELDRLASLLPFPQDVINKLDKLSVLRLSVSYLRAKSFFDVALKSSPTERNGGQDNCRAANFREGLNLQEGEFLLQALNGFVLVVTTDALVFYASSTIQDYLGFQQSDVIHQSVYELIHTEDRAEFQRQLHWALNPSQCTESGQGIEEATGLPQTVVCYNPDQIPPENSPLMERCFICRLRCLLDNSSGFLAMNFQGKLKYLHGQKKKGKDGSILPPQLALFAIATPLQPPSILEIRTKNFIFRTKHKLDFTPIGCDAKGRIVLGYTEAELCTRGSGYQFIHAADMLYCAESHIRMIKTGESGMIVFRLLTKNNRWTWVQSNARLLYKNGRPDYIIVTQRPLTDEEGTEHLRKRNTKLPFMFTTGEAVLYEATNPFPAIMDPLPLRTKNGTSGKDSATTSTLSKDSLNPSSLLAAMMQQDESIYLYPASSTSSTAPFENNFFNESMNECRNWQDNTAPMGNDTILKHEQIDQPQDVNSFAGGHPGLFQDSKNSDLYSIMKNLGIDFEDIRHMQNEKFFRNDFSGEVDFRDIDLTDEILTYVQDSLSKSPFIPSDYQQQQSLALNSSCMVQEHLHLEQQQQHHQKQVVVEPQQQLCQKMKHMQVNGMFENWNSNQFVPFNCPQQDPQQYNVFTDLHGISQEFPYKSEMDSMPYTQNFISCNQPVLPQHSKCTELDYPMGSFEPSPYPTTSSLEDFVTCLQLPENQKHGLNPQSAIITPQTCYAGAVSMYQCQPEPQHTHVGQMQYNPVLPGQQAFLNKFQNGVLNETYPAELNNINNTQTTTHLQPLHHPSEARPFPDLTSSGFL
GAA850 FXN act – FXN promoter activators, primary screen, cell-based, luciferase luminescence, HEK293 lucGAA850; activation, % at 6 µM; HEK293 lucGAA850 FXN promoter luciferase reporter, 24 h; percent of 10 µM SAHA response; 0.56% of 360,000 active;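 active means activation above the average of all compounds screened plus 3 SD, cutoff fixed separately per campaign, cut at about 7.5% in these data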;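 further: 0% = DMSO wells and 100% = 10 µM SAHA wells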
HSF-1 act – HSF-1 activators, primary screen, NIH3T3-HGL cells, MG132 stress, luminescence, single point | AID 504408, 2011 | activation, % at 9 µM | NIH3T3-HGL HSF-1 luciferase reporter, 8 h; 100% = twice DMSO control signal | 1.7% of 300,000 active;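 active means mean replicate activation of at least 50% with a set share of replicates each reaching 50%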;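 further: 0% = median of the neutral control wells and 100% = twice that signal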
DAX1 inh – DAX1 (NR0B1) inhibitors, primary screen, cell-based, HEK293, Gal4-DAX1, luciferase luminescence; Nuclear receptor subfamily 0 group B member 1 (Homo sapiens), P51843; HEK293 Gal4-DAX1 luciferase reporter; inhibition, % at 6.75 µM; 0.99% of 340,000 active;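 active means inhibition above the mean over all tested compounds plus 3 SD, cut at about 4.2% in these data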;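 further: 0% = DAX1-transfected cells with DMSO and 100% = empty-vector control cells with DMSO; inhibition shows as a rise in luminescence from relieved DAX1 repression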
HSF1 inh – HSF1 inhibitors in luciferase reporter cells, primary screen, cell-based, NIH3T3, luminescence | NIH3T3-HGL HSE-luciferase, MG132-induced, luminescence 8 h; active compounds read low | activity change, negative = inhibition, % at 7.5 µM (by protocol) | 0.77% of 300,000 active;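 active means more than half of replicate wells show activity change below -50%, luminescence cut by over half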;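 further: luciferase reports HSF-1 transcriptional activity via heat shock element; 0% = median of DMSO wells and -100% = zero luminescence signal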
An asterisk follows results filed as active; · = no result given.

SMILES	AHR act	GAA850 FXN act	HSF-1 act	DAX1 inh	HSF1 inh
Cc1cc(C)c2[nH]c(=O)c(CN(CC3CCCO3)C(=S)NCc3ccco3)cc2c1 (centres undefined)	17	1	62*	0	36
Cn1c(CNC(=O)c2ccc(Cl)cc2)nnc1SCC(=O)NC1CCCC1	-1	1	-10	6.5*	-9
Cc1ccc(NC(=O)C2CCN(C(=O)c3ccc(F)cc3)CC2)nc1	4	0	-9	-1	5
COc1c2c(cc3oc(=O)ccc13)OC(C)(C)C=C2	2	2	21	4	15
CCn1c(C)nnc1SCC(=O)NC1CCCC1	0	-1	4	1	-1
CCN(CC)CCCNC(=O)C1CCC(CNS(=O)(=O)c2ccc(Cl)cc2)CC1 (centres undefined)	0	2	-73	0	-67*
O=C(NCCc1ccc(Cl)cc1)c1ccc2nccnc2c1	5	1	60*	2	43
CCN(CC)S(=O)(=O)c1ccc(C(=O)NC(C)(C)C)cc1	2	0	18	0	6
COc1ccc(CCNC(=O)C2CCCN(S(C)(=O)=O)C2)cc1 (centres undefined)	3	0	43	-1	14
CCOCCCNC(=O)CN1N=C(c2ccc(C)cc2)CCC1=O	1	1	-6	2	5
O=C(NC(=S)Nc1ccc(N2CCOCC2)cc1)c1ccc2c(c1)OCCO2	-1	-2	18	-1	9
COc1ccc(NC(=O)CCCc2ccccc2)cc1OC	5	4	4	4.2*	17
COc1ccc2nc(COC(=O)c3cccs3)c(C(C)=O)[n+]([O-])c2c1	3	0	-63	1	-54*
COc1ccccc1-n1c(SCC(=O)NC2CCS(=O)(=O)C2)nc2cc([N+](=O)[O-])ccc21 (centres undefined)	4	3	0	-1	-1
O=C(O)c1ccc(C(=O)C(=O)c2ccccc2)cc1	5	1	-15	-1	2
COc1ccc(OC)c(S(=O)(=O)n2nc(-c3ccccc3)cc2N)c1	16	-2	15	0	15
COc1ccccc1NC(=O)CC(=O)Nc1ccccc1OC	69*	0	-10	-1	-3
O=C(CC(c1ccco1)S(=O)(=O)c1ccccc1)c1ccc(F)cc1 (centres undefined)	-5	0	220*	0	121
CC(=O)c1cccc(Nc2cc(C)nc3c(C)cccc23)c1	50*	1	-25	1	-10
CCCN(CCC)C(=O)Cn1c2ccccc2c2nc(=O)cc(C)n21	51*	0	6	-1	-3
NNc1ncnc2c1cnn2-c1ccccc1	61*	2	-1	4	1
C[C@H](NC(=O)c1ccco1)C(=O)Nc1cc(S(=O)(=O)N2CCCC2)ccc1OCC(F)(F)F	2	1	·	0	·
CSc1ccccc1C(=O)Nc1ccc2c(c1)OCO2	54*	-1	16	0	5
CN(C)S(=O)(=O)c1ccc(N2CCCC2)c(C(=O)Nc2ccc(F)cc2F)c1	4	1	-3	0	9
N/C(=N\OC(=O)c1cccc(Cl)c1)c1cccnc1	75*	4	5	2	16
SMILES	AHR act	GAA850 FXN act	HSF-1 act	DAX1 inh	HSF1 inh
O=c1c2c3c(sc2[nH]c(=S)n1Cc1ccco1)CCC3	3	3	94*	0	75
Cc1ccccc1C(=O)Nc1ccc(Cl)cn1	-4	1	39	3	4
O=C(Nc1cccnc1)c1cc(-c2ccc(Cl)cc2Cl)on1	-2	1	36	6.7*	24
COc1nc(NCCN2CCOCC2)nc(Nc2ccccc2)n1	19	3	-22	1	-3
CCN=c1scc(-c2ccccc2)n1/N=C/c1ccccn1	-12	-7	-17	-4	-10
C=CCSc1nnc(CNS(=O)(=O)c2ccc(C)cc2)n1C	-4	0	-13	-1	-6
Cc1c(C(=O)NC2CCCC2)oc2ccccc12	61*	3	·	0	·
O=C1CCCC/C1=C\Nc1ccc(Cl)cn1	-3	5	-3	4.3*	4
COc1ccc(C(=O)NCc2ccc3c(c2)OCO3)cc1S(=O)(=O)N1CCCC1	1	0	·	0	·
